# Data from paper PMC7862700, “An all-to-all approach to the identification of sequence-specific readers for epigenetic DNA modifications on cytosine”.
# Tests used:
# Experiment in all cases: DAPPL (digital affinity profiling via proximity ligation, sequencing); 10 mM Tris-HCl pH 7.5, 50 mM NaCl, 1 mM DTT, 4% glycerol, room temperature, 30 min; GST-TFs on glutathione beads, 16-mer random dsDNA library, 0.1% formaldehyde crosslink after washing; high values mean tight binding
# FEV = molecular target: T1, FEV (Homo sapiens, UniProt Q99581 1-238); details: protein: recombinant; tags: N-terminal GST; dsDNA, one strand shown
# T1 sequence: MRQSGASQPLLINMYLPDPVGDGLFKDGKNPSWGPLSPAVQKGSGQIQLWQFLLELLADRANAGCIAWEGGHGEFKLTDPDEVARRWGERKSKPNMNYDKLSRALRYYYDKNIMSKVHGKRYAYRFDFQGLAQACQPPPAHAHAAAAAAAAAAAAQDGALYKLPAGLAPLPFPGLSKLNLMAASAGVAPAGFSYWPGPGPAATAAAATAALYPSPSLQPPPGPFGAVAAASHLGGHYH
# How it was run: (§1)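 Human transcription factors fused to GST were expressed in yeast, captured on glutathione beads, given DNA barcodes and pooled with a GST-only negative control. Pools were incubated with 200 nmole of a 16-mer random double-stranded DNA library in Tris/NaCl/DTT/glycerol buffer at room temperature for 30 min. They were then washed, crosslinked with 0.1% formaldehyde, proximity-ligated (BsaI/T4 ligase, 1 h, 37 °C), PCR-amplified and sequenced on an Illumina NextSeq500. Binding signal is each 6-mer's read frequency for a factor divided by its frequency for the GST control.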
# ETV5 = ETV5 (Homo sapiens, UniProt P41161 1-510); details: protein: recombinant; tags: N-terminal GST; dsDNA, one strand shown
# How it was run: as §1
# HSF1 = HSF1 (Homo sapiens, UniProt Q00613 1-529); details: protein: recombinant; tags: N-terminal GST; chain copies: 3; dsDNA, one strand shown
# How it was run: as §1
# SPIC = molecular target: T2, SPIC (Homo sapiens, UniProt Q8N5J4 1-248); details: protein: recombinant; tags: N-terminal GST; dsDNA, one strand shown
# T2 sequence: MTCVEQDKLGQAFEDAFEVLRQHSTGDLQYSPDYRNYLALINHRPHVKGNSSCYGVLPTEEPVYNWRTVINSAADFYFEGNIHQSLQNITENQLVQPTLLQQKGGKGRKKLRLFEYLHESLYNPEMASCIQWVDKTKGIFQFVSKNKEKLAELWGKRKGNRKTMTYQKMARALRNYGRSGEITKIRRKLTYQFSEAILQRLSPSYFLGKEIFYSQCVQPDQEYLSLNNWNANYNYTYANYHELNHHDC
# How it was run: as §1
# ELF4 = ELF4 (Homo sapiens, UniProt Q99607 1-663); details: protein: recombinant; tags: N-terminal GST; dsDNA, one strand shown
# How it was run: as §1
# ELK4 = molecular target: T3, ELK4 (Homo sapiens, UniProt P28324-2 1-405); details: protein: recombinant; tags: N-terminal GST; dsDNA, one strand shown
# T3 sequence: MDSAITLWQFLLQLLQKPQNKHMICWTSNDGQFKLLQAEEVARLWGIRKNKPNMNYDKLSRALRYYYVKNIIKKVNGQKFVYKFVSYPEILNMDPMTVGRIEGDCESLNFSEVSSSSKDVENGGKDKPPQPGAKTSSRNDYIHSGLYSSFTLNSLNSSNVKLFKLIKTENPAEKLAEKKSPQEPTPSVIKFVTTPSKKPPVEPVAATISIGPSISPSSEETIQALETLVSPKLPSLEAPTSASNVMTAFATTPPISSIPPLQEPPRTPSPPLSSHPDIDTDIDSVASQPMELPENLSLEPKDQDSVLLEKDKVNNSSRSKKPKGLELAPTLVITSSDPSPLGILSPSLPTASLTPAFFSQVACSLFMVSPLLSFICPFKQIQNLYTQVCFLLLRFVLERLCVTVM
# How it was run: as §1
# ETV2 = molecular target: T4, ETV2 (Homo sapiens, UniProt O00321 1-342); details: protein: recombinant; tags: N-terminal GST; dsDNA, one strand shown
# T4 sequence: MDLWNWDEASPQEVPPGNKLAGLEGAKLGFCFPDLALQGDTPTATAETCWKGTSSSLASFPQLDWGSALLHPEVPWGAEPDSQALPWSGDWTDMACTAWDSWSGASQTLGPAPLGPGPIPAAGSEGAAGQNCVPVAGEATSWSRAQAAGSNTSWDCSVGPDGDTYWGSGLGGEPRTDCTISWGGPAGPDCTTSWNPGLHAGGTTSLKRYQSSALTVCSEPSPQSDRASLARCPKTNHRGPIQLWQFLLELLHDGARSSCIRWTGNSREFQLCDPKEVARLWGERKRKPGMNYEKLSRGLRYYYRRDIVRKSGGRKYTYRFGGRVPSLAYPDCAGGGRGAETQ
# How it was run: as §1
# ELF3 = molecular target: T5, ELF3 (Homo sapiens, UniProt P78545 1-371); details: protein: recombinant; tags: N-terminal GST; dsDNA, one strand shown
# T5 sequence: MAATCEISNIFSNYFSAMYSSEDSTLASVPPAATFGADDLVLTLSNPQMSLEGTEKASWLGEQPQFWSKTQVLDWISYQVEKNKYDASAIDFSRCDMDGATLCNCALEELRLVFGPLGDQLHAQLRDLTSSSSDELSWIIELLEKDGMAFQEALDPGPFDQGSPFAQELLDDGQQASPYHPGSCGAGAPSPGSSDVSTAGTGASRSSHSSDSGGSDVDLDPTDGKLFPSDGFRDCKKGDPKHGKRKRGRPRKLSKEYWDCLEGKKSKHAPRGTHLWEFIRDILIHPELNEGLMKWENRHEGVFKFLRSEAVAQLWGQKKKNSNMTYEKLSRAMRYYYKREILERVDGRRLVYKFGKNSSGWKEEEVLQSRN
# How it was run: as §1
# CRX = CRX (Homo sapiens, UniProt O43186 1-299); details: protein: recombinant; tags: N-terminal GST; dsDNA, one strand shown
# How it was run: as §1
# ETV1 = ETV1 (Homo sapiens, UniProt P50549 1-477); details: protein: recombinant; tags: N-terminal GST; dsDNA, one strand shown
# How it was run: as §1
# ETV5, sequence (P41161 whole entry): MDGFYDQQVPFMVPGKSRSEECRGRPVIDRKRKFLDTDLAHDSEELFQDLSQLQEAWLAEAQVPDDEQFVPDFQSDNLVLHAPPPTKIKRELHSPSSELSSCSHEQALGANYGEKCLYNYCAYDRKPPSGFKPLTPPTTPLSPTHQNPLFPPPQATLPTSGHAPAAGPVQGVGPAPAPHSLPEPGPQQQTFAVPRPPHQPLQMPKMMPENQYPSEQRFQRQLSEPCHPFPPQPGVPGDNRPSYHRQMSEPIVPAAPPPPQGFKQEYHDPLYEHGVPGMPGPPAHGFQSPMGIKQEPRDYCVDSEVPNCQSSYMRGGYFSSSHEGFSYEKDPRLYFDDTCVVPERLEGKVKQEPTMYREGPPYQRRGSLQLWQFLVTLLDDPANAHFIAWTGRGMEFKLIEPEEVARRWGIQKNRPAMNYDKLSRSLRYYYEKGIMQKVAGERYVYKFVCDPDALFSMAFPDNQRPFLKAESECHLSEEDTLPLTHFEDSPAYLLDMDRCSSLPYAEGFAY
# HSF1, sequence (Q00613 whole entry): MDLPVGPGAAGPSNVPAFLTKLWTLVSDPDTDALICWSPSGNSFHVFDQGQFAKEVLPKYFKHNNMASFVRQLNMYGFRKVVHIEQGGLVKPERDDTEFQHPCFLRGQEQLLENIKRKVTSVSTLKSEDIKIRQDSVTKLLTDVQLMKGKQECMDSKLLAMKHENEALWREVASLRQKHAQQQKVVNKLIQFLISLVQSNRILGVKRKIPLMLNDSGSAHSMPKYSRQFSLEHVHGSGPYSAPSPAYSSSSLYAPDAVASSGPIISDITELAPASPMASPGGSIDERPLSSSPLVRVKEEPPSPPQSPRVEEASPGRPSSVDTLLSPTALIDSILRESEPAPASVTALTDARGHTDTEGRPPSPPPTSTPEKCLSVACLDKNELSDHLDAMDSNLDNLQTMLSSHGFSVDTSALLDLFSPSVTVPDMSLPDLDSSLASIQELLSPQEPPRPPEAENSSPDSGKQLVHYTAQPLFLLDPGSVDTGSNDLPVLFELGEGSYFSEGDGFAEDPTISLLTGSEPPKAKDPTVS
# ELF4, sequence (Q99607 whole entry): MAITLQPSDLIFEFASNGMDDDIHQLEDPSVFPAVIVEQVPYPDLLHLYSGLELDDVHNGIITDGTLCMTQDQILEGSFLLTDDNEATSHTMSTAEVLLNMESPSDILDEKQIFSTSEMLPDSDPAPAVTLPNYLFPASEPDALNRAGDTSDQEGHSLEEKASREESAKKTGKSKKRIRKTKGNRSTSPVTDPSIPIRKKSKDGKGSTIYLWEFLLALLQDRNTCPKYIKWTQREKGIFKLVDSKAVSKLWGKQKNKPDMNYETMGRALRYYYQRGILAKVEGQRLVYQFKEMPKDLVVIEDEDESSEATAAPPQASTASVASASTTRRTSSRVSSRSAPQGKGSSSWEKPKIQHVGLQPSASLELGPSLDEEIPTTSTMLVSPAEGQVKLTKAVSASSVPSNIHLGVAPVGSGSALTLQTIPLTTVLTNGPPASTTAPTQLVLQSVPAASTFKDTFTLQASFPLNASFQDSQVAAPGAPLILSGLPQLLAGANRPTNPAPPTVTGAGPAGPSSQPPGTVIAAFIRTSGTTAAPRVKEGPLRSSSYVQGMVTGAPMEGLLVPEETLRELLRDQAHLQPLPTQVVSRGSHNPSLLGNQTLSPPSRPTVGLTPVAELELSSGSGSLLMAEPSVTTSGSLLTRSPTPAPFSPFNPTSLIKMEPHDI
# ETV1, sequence (P50549 whole entry): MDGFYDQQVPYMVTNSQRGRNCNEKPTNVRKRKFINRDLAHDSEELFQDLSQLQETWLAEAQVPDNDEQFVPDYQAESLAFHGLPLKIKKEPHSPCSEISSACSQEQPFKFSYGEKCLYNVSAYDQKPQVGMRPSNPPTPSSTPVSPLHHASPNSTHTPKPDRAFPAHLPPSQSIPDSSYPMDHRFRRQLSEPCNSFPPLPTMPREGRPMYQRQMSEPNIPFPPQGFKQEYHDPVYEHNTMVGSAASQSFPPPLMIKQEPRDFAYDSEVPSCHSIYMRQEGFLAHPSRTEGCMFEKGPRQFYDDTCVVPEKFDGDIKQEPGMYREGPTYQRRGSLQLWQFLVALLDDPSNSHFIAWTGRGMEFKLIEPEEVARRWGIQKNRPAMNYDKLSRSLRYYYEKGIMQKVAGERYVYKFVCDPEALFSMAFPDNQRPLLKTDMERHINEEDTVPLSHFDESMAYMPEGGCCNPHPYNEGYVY
# CRX, sequence (O43186 whole entry): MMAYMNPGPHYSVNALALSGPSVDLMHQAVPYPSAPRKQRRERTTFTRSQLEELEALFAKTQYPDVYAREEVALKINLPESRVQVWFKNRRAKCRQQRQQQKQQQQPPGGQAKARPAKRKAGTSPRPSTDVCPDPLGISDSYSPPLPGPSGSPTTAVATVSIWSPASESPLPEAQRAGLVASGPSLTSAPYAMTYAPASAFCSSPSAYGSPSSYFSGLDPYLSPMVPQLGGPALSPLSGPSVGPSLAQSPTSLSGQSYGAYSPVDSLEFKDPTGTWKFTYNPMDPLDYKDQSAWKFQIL
sequence,measurement,setting,value
TGGCAT,binding signal,FEV,"1.3 fold enrichment (6-mer frequency, TF over GST control)"
same,binding signal,ETV5,"1.13 fold enrichment (6-mer frequency, TF over GST control)"
same,binding signal,HSF1,"1.26 fold enrichment (6-mer frequency, TF over GST control)"
same,binding signal,SPIC,"1.24 fold enrichment (6-mer frequency, TF over GST control)"
same,binding signal,ELF4,"1.18 fold enrichment (6-mer frequency, TF over GST control)"
same,binding signal,ELK4,"1.21 fold enrichment (6-mer frequency, TF over GST control)"
same,binding signal,ETV2,"1.37 fold enrichment (6-mer frequency, TF over GST control)"
same,binding signal,ELF3,"1.24 fold enrichment (6-mer frequency, TF over GST control)"
same,binding signal,CRX,"1.21 fold enrichment (6-mer frequency, TF over GST control)"
same,binding signal,ETV1,"1.18 fold enrichment (6-mer frequency, TF over GST control)"
